Source: PMC4336329 (PLoS ONE, 2015)
About 14,000 (4.5%) of roughly 310,000 compounds showed an effect of 50% or more. Effects have a minus sign here. Only a selection was taken, and strong results are over-represented in it overall.

Target: human ether-à-go-go-related gene (hERG) potassium channel (human, UniProt Q12809)
Assay: primary screen, population patch clamp on CHO cells stably expressing hERG; higher = less effect of the substance
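Also: peak tail current of the secondary pulse compared with the same well before compound.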

Sequence of human ether-à-go-go-related gene (hERG) potassium channel (Q12809 whole entry, looked up): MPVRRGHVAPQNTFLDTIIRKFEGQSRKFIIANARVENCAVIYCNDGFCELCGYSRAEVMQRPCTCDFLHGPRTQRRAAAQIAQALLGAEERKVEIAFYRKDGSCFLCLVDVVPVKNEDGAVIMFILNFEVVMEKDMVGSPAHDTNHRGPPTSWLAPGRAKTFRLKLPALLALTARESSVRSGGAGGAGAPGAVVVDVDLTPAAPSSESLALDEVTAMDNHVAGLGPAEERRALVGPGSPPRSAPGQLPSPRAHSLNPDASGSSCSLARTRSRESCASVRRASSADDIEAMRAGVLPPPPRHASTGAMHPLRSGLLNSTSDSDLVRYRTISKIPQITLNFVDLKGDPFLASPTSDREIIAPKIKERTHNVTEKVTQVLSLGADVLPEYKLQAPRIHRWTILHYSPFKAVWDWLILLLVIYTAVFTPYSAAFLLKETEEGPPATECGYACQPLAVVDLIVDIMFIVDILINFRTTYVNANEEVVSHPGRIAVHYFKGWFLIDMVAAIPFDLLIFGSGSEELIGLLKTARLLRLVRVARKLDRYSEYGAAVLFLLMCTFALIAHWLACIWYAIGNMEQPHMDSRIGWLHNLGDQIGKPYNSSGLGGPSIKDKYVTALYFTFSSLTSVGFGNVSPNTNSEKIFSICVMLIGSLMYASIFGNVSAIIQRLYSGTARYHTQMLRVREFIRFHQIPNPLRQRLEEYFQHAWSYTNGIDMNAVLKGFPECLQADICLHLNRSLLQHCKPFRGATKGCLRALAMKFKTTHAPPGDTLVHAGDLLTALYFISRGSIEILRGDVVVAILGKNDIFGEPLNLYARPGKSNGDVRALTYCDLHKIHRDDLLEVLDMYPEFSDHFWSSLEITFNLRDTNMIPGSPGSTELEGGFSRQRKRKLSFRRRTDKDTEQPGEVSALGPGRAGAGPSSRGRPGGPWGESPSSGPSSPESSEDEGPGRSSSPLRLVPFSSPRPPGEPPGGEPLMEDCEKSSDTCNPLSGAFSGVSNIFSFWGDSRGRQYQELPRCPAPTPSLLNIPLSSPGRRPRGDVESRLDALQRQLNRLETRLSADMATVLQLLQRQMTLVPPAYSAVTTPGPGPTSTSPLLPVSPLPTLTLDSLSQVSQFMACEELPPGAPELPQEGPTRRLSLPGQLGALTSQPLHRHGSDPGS

SMILES | hERG current change (%, negative = inhibition) at 10uM
O=C(NCc1ccncc1)c1ccc(Cl)c(S(=O)(=O)N2CCCCC2)c1 | -22.4%
O=C(NCC(c1cccs1)N1CCOCC1)c1cn(-c2ccccc2)nc1-c1ccc(F)cc1 (centres unmarked) | -1.67%
C=C(C)c1cccc(C(C)(C)NC(=O)N2CCN(C/C=C/c3ccccc3)CC2)c1 | -62.9%
CS(=O)(=O)Nc1ccc(C2=NN(C(=O)c3cccc(F)c3)C(c3cccs3)C2)cc1 (centres unmarked) | -53.8%
COc1ccc(CCN2CCCC(CN(C)Cc3cc(OC)ccc3OC)C2)cc1 (centres unmarked) | -69.1%
CC(OC(=O)c1ccncc1)C(=O)Nc1cccc(Cl)c1 (centres unmarked) | -23.2%
CN(C)c1cc(NC(=O)CN2CCCC2)c2ccccc2n1.O=C(O)C(=O)O | -10.3%
Cc1ccc(NC(=O)COc2ccccc2CNC(C)(C)CC(C)(C)C)cc1 | -22.7%
O=C(NCCc1nc2ccccc2[nH]1)/C(=C/c1ccc(F)cc1)NC(=O)c1ccco1 | -62.8%
Cc1nnc2ccc(-c3cccc(C(F)(F)F)c3)nn12 | -9.04%
O=[N+]([O-])c1cc2c(cc1[N+](=O)[O-])OCCOCCOCCOCCO2 | -59.3%
COc1cc(C2C(C(=O)c3cccs3)=C(O)C(=O)N2CCN2CCOCC2)cc(OC)c1OC (centres unmarked) | 14.3%
COc1ccccc1N(C(C)=O)C1SC(=O)N(c2ccccc2)C1=O (centres unmarked) | 14%
COc1ccc(-c2nnc3sc(-c4ccco4)nn23)cc1OC | 3.81%
C=CC[N+]1(C)CC[C@]23c4c5ccc(O)c4O[C@H]2C(=O)CC[C@@]3(O)[C@H]1C5.[I-] (some centres unmarked) | 17.8%
Cc1ccccc1N1CCN(Cc2ccc3c(c2)OCO3)CC1 | -31.2%
CCCNc1nc(Nc2ccc(C)cc2)nc(N2CCCC2)n1 | -30.6%
O=C(NCCc1ccccc1)C1CCN(S(=O)(=O)c2cccc3nonc23)CC1 | -10.5%
Cc1oc(-c2ccccc2F)nc1CN1CCC(C(=O)NC2CCCc3ccccc32)CC1 (centres unmarked) | -63.9%
CC(C)C[C@@H](C(=O)N[C@@H](C(=O)O)c1ccccc1)N1C(=O)N2CCc3c([nH]c4ccccc34)[C@@]2(C)C1=O | -6.67%
CCC(=O)c1ccc(OCC(=O)OCC(=O)N2c3ccccc3NC(=O)C2(C)C)cc1 | 2.82%
O=C(Nc1ccccc1C(=O)NCc1cccnc1)c1cccc([N+](=O)[O-])c1 | -1.36%
COc1ccc(-c2csc(COC(=O)C(C)(C)C)n2)cc1 | 18%

SMILES | hERG current change (%, negative = inhibition) at 10uM
CC(=O)N1Cc2ccccc2CC1C(=O)O (centres unmarked) | -7.43%
CC(=O)c1ccc(N2CCN(S(=O)(=O)c3c(C(=O)N4CCCCC4)c(C)n(C)c3C)CC2)cc1 | -2.75%
COc1ccc(CN2C(=O)c3ccccc3C(/C=N\OCc3ccc(C)cc3)C2=O)cc1 (centres unmarked) | 8.84%
COCCN(C(=O)c1ccccc1F)c1nc(-c2ccc(OC)cc2)cs1 | 16.7%
O=C(O)C(=O)O.S=C(NCCc1ccccc1)N1CCN(Cc2ccccc2)CC1 | 0.0203%
COc1ccc(C(=O)N/C(=C/c2cccs2)C(=O)NC(C)(C)C)cc1OC | 5.42%
CCOc1ccc(N2CC(C(=O)Nc3c(C)n(C)n(-c4ccccc4)c3=O)CC2=O)cc1 (centres unmarked) | 22.6%
Cc1c(CC(=O)N2CCN(C(=O)C3COc4ccccc4O3)CC2)c(=O)oc2cc(O)cc(O)c12 (centres unmarked) | 24.8%
Cc1ccc(OCCN2CCNCC2)c([N+](=O)[O-])c1.O=C(O)C(=O)O | -5.84%
CCN(CC)c1ccc(C2C(C(C)=O)C(=O)CC(C)(O)C2C(C)=O)cc1 (centres unmarked) | -13.4%
Cc1cc2oc(C(=O)Nc3c(C)n(C)n(-c4ccccc4)c3=O)c(C)c2cc1C | -24%
CN1CCN(c2ccc([N+](=O)[O-])c(Sc3nc4ccccc4[nH]3)c2)CC1 | -19.7%
CC(C)CC(NC(=O)CCCNC(=O)CCC(=O)OC1O[C@H]2OC3(C)CC[C@H]4[C@H](C)CCC(C1C)C24OO3)C(=O)O (some centres unmarked) | 1.34%
COCCOC(=O)C(C#N)c1nc2ccccc2nc1N1CCN(Cc2ccccc2)CC1 (centres unmarked) | -64.3%
O=C(NCc1cccs1)C1CCN(S(=O)(=O)c2cccs2)CC1 | -32.1%
CCCCn1c(N)c(N(CC(C)C)C(=O)CCCc2cccs2)c(=O)[nH]c1=O | -9.44%
COc1cc2c(C(=O)NCCCN3CCN(c4cccc(Cl)c4)CC3)cn(C)c(=O)c2cc1OC | -46%
COc1coc(C(O)CN)cc1=O (centres unmarked) | 4.57%
Cl.N=c1sccn1CC(=O)Nc1cccc(S(N)(=O)=O)c1 | 12.5%
CCC(c1nnnn1Cc1ccc(F)cc1)N1CCN(C2CCCCC2)CC1.Cl (centres unmarked) | -53%
CCCc1nc(SCC(=O)NNC(=O)C2CCCCC2)c2ccccc2n1 | -2.77%
OC(CN1CCN(c2ccccc2)CC1)Cn1c2ccccc2c2ccccc21 (centres unmarked) | 9.1%
CC(C)OCCCNC(=O)c1cn(C)c2ccc(S(=O)(=O)N(C)C3CCCCC3)cc2c1=O | -22%

SMILES | hERG current change (%, negative = inhibition) at 10uM
CCc1ccc2nc(N(CCCN(C)C)C(=O)c3ccc4c(c3)OCCO4)sc2c1.Cl | -48.3%
COc1ccc(NC(=O)Nc2c(C)n(C)n(-c3ccccc3)c2=O)cc1 | -18.6%
O=C1NC(=O)N(c2cccc(Cl)c2)C(=O)/C1=C\c1ccc(Sc2nc3ccccc3[nH]2)o1 | 13.9%
COc1ccc(NC(=O)CSc2nc3ccccc3c(=O)n2Cc2cccs2)c(OC)c1 | -6.23%
C=C(C)Cn1c(C2CC(=O)N(c3ccccc3F)C2)nc2ccccc21 (centres unmarked) | -27%
NNC(=O)c1ccc(Oc2cc(Cl)cc(Cl)c2)o1 | 1.1%
OCC1(Cc2ccc(Cl)cc2)CCN(Cc2ccccc2F)CC1 | -69.2%
CN(C(=S)Nc1ccc(Oc2ccccc2)cc1)c1ccc(O)cc1 | -6.93%
CC1CC(C#N)N(N(C)C)C1=C(C#N)C#N (centres unmarked) | 11.3%
COc1ccc2oc(C(=O)NN3C(C)CCCC3C)c(C)c2c1 (centres unmarked) | 16.1%
C/C(Cl)=C/Cn1c(SCCN2CCOCC2)nc2c1c(=O)[nH]c(=O)n2C | -64.6%
O=C(NCC(=O)N1CCCCCC1)c1ccc(OC(F)F)cc1 | -11.3%
COCc1ccc(C(=O)N2CCCC(C(=O)c3cccc(C(F)(F)F)c3)C2)o1 (centres unmarked) | -0.276%
C=CCOc1ccc(/C=N/NC(=O)CN2CCCCC2)cc1OC | -61%
Cc1ccc(OC(=S)Nc2ccc(F)cc2)cc1 | 7.01%
CCn1cc(C(=O)Nc2ncccc2O)c(=O)c2cc(F)c(N3CCN(C(=O)c4ccco4)CC3)cc21 | 1.98%
O=C1N=C(N2CCN(c3ccccc3)CC2)S/C1=C/c1cccs1 | -49.3%
CC(=O)Nc1ccc(NC(=O)CN2CCCC(C)C2)c(Cl)c1 (centres unmarked) | -5.17%
CSc1ccc(S(=O)(=O)NCC(=O)OCC(=O)N2CCCCC2C)cc1[N+](=O)[O-] (centres unmarked) | 4.74%
Cc1ccc(C(=O)c2cc(C)sc2NC(=O)CN2CCN(C(=O)c3ccco3)CC2)cc1 | -11.7%
Cc1[nH]c2ccccc2c1C(=O)C(=O)N1CCC2(CC1)OCCO2 | 7.95%
Br.C=CCN1C(c2ccc(Br)cc2)=CS/C1=C(/C#N)c1nnc(N2CCOCC2)n1-c1ccccc1 | -13.4%
Cc1ncoc1C(=O)NC1CC(C)(C)Cc2c1cnn2-c1ccccc1 (centres unmarked) | -20.5%

SMILES | hERG current change (%, negative = inhibition) at 10uM
CC(CNC(=O)c1ccc(C#N)cc1)NC(=O)c1ccc(C#N)cc1 (centres unmarked) | -76.6%
Cc1nn(CC(=O)Nc2ccccn2)c(C)c1Br | 15.3%
O=C(CCNC(=O)c1ccccc1Cl)Nc1nc(-c2ccccc2Cl)cs1 | -7.92%
CCOc1ccccc1CN1CCCC(C(=O)c2ccc(OC)c(OC)c2)C1 (centres unmarked) | -74.2%
CN(CC(=O)NC1CCN(Cc2ccccc2)CC1)S(=O)(=O)c1ccc(Br)s1 | -18%
CC1CCN(Cc2c(O)ccc3c(=O)c(-c4nc5ccccc5s4)c(N)oc23)CC1 | -48.5%
CCOc1ccc(/C=N/NC(=O)c2ccccc2O)cc1CN1CC2CC(C1)c1cccc(=O)n1C2 (centres unmarked) | -16.7%
COC(=O)C(C(=O)OC)C(C[N+](=O)[O-])c1ccc(OC)c(OC)c1 (centres unmarked) | -22.7%
COc1ccc(CC(=O)NNc2ncnc3c2cnn3-c2ccc(C)cc2)cc1OC | 10.5%
Cc1ccc(CC(=O)N2CCN(C)CC2)cc1 | 18.1%
Cc1nn(-c2ccc(F)cc2)c(C)c1CN1CCN(Cc2ccccc2)C(CCO)C1 (centres unmarked) | -44.2%
CCOc1ccc(-c2nnc(-c3cccs3)o2)cc1OCC | 1.32%
CCCNS(=O)(=O)c1ccc2c(c1)CCCN2C(C)=O | -4.81%
CN1/C(=C\C=C(/C#N)C(=O)Nc2ccc(Cl)cc2)C(C)(C)c2ccccc21 | 13%
CC(C)Oc1cccc(C(=O)NC(=S)Nc2cccc(NC(=O)c3ccccc3Cl)c2)c1 | -11.9%
O=C(Nc1nccs1)C1CCN(S(=O)(=O)c2ccc(F)cc2)CC1 | 2.1%
CCCCN(Cc1ccccc1)C1CCN(Cc2ccccc2)CC1 | -53.5%
CCn1c(CCNC(=O)c2ccccc2Cl)n[nH]c1=S | 12%
CC(OC(=O)c1ccc(NS(=O)(=O)c2ccc3[nH]c(=O)[nH]c3c2)cc1)C(N)=O (centres unmarked) | 18.1%
CCOC(=O)C1=C(CN2CCN(C(=O)c3ccco3)CC2)NC(=O)NC1c1ccc(OC)cc1 (centres unmarked) | -64.9%
